{
  "source": "PubChem BioAssay (NCATS)",
  "key": {"[1]": {"assay": "Viability qHTS for spleen associated tyrosine kinase inhibitor (SYKi) naive MV4-11 cells (AID 1963823); also: nearly all actives have a fitted effect of over 40% in size", "outline": "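In this viability screen, compounds acted on SYK inhibitor naive MV4-11 cells for three days (72 hr, 37 C). Remaining viable cells were measured by CellTiter-Glo luminescence following a 10 min room-temperature development.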"}, "[2]": {"assay": "Viability qHTS for spleen associated tyrosine kinase inhibitor (SYKi) drug resistant MV4-11 cells (AID 1963824); also: nearly all actives have a fitted effect of over 35% in size", "outline": "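SYK inhibitor-resistant MV4-11 AML cells, 500 per well, added to predispensed compounds and incubated 72 hr at 37 C, 5% CO2. Viability measured by CellTiter-Glo luminescence after 10 min at room temperature.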"}, "[3]": {"assay": "Cellular viability qHTS for adrenocortical cancer (ACC) cell line SW-13 (AID 1963989); also: nearly all actives have a fitted effect of over 65% in size;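 as to activity (max response): cells grown in serum-free medium with ITS supplement; % is scaled to controls: 0 for no effect and ±100 for the full control effect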", "conditions": "SW-13 ACC cells viability, CellTiter-Glo, 48 h; activity (max response): stronger effect = lower value", "outline": "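IC50 and maximal-response values come from four-parameter logistic fits of titration data. SW-13 cells in serum-free medium received compounds (up to 46 uM final) for 48 h before CellTiter-Glo luminescence.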"}, "[4]": {"assay": "Cellular viability qHTS for adrenocortical cancer (ACC) cell line NCI-H295R (AID 1963990); also: nearly all actives have a fitted effect of over 60% in size", "outline": "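Adrenocortical carcinoma cells, suspended at 300 000 cells/mL in serum-free DMEM plus ITS, rested overnight before pin transfer of compound. After two days' incubation, ATP-dependent luminescence was recorded and curve-fitted.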"}},
  "note": "Several values for one entry are separate records, joined by “and”; a condition that tells them apart may be missing. Identical values can stand only once. Results filed as inconclusive are left out. Some structures have more than one record in an assay (separate samples or runs), and their calls can disagree. Activity calls are given as the source filed them. Calls follow the shape of the dose curve; as a rule, active = well fitted curve in the direction sought with a large enough effect; inconclusive = small, poorly fitted or top-dose-only effect, or another doubt; inactive = no such curve, though single readings can be large; an effect the other way counts as inactive or inconclusive. Potency is read from the fitted curve at half-maximal effect.",
  "data": [
    {"smiles": "CC(COc1ccccc1)NC(C)C(O)c1ccc(O)cc1", "note": "(centres undefined)", "values": [
      {"measurement": "Potency", "setting": "[1]", "result": "inactive"},
      {"measurement": "Potency", "setting": "[2]", "result": "inactive"},
      {"measurement": "activity (max response)", "setting": "[3]", "result": "3.43% (inactive)"},
      {"measurement": "Potency", "setting": "[4]", "result": "inactive"}
    ]},
    {"smiles": "CCC(=O)NS(=O)(=O)c1ccc(-c2c(-c3ccccc3)noc2C)cc1", "values": [
      {"measurement": "Potency", "setting": "[1]", "result": "inactive"},
      {"measurement": "Potency", "setting": "[2]", "result": "8.2 µM (active)"},
      {"measurement": "activity (max response)", "setting": "[3]", "result": "-1.9% (inactive)"},
      {"measurement": "Potency", "setting": "[4]", "result": "inactive"}
    ]},
    {"smiles": "COc1cc(C(=O)O)ccc1NC(=O)[C@@H]1N[C@@H](CC(C)(C)C)[C@](C#N)(c2ccc(Cl)cc2F)[C@H]1c1cccc(Cl)c1F", "values": [
      {"measurement": "Potency", "setting": "[1]", "result": "6.61 µM (active)"},
      {"measurement": "Potency", "setting": "[2]", "result": "5.25 µM (active)"},
      {"measurement": "activity (max response)", "setting": "[3]", "result": "1.9% (inactive)"},
      {"measurement": "Potency", "setting": "[4]", "result": "inactive"}
    ]},
    {"smiles": "Nc1ccc(C(=O)O)c(O)c1", "values": [
      {"measurement": "Potency", "setting": "[1]", "result": "inactive"},
      {"measurement": "Potency", "setting": "[2]", "result": "inactive"},
      {"measurement": "activity (max response)", "setting": "[3]", "result": "12.8% (inactive)"},
      {"measurement": "Potency", "setting": "[4]", "result": "inactive"}
    ]},
    {"smiles": "COc1ccc2cc1Oc1cc3c(cc1OC)CC[N+](C)(C)[C@H]3Cc1ccc(cc1)Oc1c(OC)c(OC)cc3c1[C@@H](C2)[N+](C)(C)CC3", "values": [
      {"measurement": "Potency", "setting": "[1]", "result": "inactive"},
      {"measurement": "Potency", "setting": "[2]", "result": "inactive"},
      {"measurement": "activity (max response)", "setting": "[3]", "result": "15.7% (inactive)"},
      {"measurement": "Potency", "setting": "[4]", "result": "inactive"}
    ]},
    {"smiles": "C=C1[C@H](OC(=O)/C=C(\\C)CC)C[C@@H](C(C)C)[C@@H]2[C@H]([C@@H](C)OC(C)=O)C(=O)C[C@@H]12", "values": [
      {"measurement": "Potency", "setting": "[1]", "result": "14.8 µM (active)"},
      {"measurement": "Potency", "setting": "[2]", "result": "13.2 µM (active)"},
      {"measurement": "activity (max response)", "setting": "[3]", "result": "6.72% (inactive)"},
      {"measurement": "Potency", "setting": "[4]", "result": "inactive"}
    ]},
    {"smiles": "Cc1ccccc1OCC(O)CO", "note": "(centres undefined)", "values": [
      {"measurement": "Potency", "setting": "[1]", "result": "inactive"},
      {"measurement": "Potency", "setting": "[2]", "result": "inactive"},
      {"measurement": "activity (max response)", "setting": "[3]", "result": "-4.04% (inactive)"},
      {"measurement": "Potency", "setting": "[4]", "result": "inactive"}
    ]},
    {"smiles": "COc1cc(C(=O)N2CCCCCCC2)cc(OC)c1OC", "values": [
      {"measurement": "Potency", "setting": "[1]", "result": "inactive"},
      {"measurement": "Potency", "setting": "[2]", "result": "inactive"},
      {"measurement": "activity (max response)", "setting": "[3]", "result": "6.12% (inactive)"},
      {"measurement": "Potency", "setting": "[4]", "result": "inactive"}
    ]},
    {"smiles": "COc1cccc2c1C(=O)c1c(O)c3c(c(O)c1C2=O)C[C@@](O)(/C(CO)=N/NC(=O)CCCCCN1C(=O)C=CC1=O)C[C@@H]3O[C@H]1C[C@H](N)[C@H](O)[C@H](C)O1", "values": [
      {"measurement": "Potency", "setting": "[1]", "result": "0.132 µM (active)"},
      {"measurement": "Potency", "setting": "[2]", "result": "0.186 µM (active)"},
      {"measurement": "Potency", "setting": "[3]", "result": "3.55 µM (active)"},
      {"measurement": "Potency", "setting": "[4]", "result": "14.1 µM (active)"}
    ]},
    {"smiles": "CN(C)CCOc1ccc(/C(=C(/CCCl)c2ccccc2)c2ccccc2)cc1", "values": [
      {"measurement": "Potency", "setting": "[1]", "result": "14.8 µM (active)"},
      {"measurement": "Potency", "setting": "[2]", "result": "13.2 µM (active)"},
      {"measurement": "activity (max response)", "setting": "[3]", "result": "-6.2% (inactive)"},
      {"measurement": "Potency", "setting": "[4]", "result": "8.91 µM (active)"}
    ]},
    {"smiles": "CC[C@]12C=CCN3CC[C@@]4(c5cc([C@@]6(C(=O)OC)C[C@H]7C[C@@H](C(C)(F)F)CN(Cc8c6[nH]c6ccccc86)C7)c(OC)cc5N(C)[C@H]4[C@@](O)(C(=O)OC)[C@@H]1OC(C)=O)[C@@H]32", "values": [
      {"measurement": "Potency", "setting": "[1]", "result": "0.0555 µM (active)"},
      {"measurement": "Potency", "setting": "[2]", "result": "0.0494 µM (active)"},
      {"measurement": "Potency", "setting": "[3]", "result": "0.123 µM (active)"},
      {"measurement": "Potency", "setting": "[4]", "result": "0.548 µM (active)"}
    ]},
    {"smiles": "O=C(CCOCCOCCOCCOCCC(=O)Nc1c(I)cc(I)c(C(=O)O)c1I)Nc1c(I)cc(I)c(C(=O)O)c1I", "values": [
      {"measurement": "Potency", "setting": "[1]", "result": "inactive"},
      {"measurement": "Potency", "setting": "[2]", "result": "inactive"},
      {"measurement": "activity (max response)", "setting": "[3]", "result": "6.37% (inactive)"},
      {"measurement": "Potency", "setting": "[4]", "result": "inactive"}
    ]},
    {"smiles": "COc1cc2c(cc1OC)C(=O)CC2", "values": [
      {"measurement": "Potency", "setting": "[1]", "result": "inactive"},
      {"measurement": "Potency", "setting": "[2]", "result": "inactive"},
      {"measurement": "activity (max response)", "setting": "[3]", "result": "12.7% (inactive)"},
      {"measurement": "Potency", "setting": "[4]", "result": "inactive"}
    ]},
    {"smiles": "O=C1c2ccccc2C(=O)C1c1ccc(Br)cc1", "values": [
      {"measurement": "Potency", "setting": "[1]", "result": "inactive"},
      {"measurement": "Potency", "setting": "[2]", "result": "inactive"},
      {"measurement": "activity (max response)", "setting": "[3]", "result": "7.53% (inactive)"},
      {"measurement": "Potency", "setting": "[4]", "result": "inactive"}
    ]},
    {"smiles": "CC(=O)OCC(=O)[C@@]12OC(C)(C)O[C@@H]1C[C@H]1[C@@H]3C[C@H](F)C4=CC(=O)C=C[C@]4(C)[C@@]3(F)[C@@H](O)C[C@@]12C", "values": [
      {"measurement": "Potency", "setting": "[1]", "result": "inactive and 93.4 nM (active)"},
      {"measurement": "Potency", "setting": "[2]", "result": "inactive"},
      {"measurement": "activity (max response)", "setting": "[3]", "result": "10.5% (inactive) and 8.23% (inactive)"},
      {"measurement": "Potency", "setting": "[4]", "result": "inactive"}
    ]},
    {"smiles": "C/C=C(/C)C(=O)O[C@H]1C(C)=CC23C(=O)C(C=C(CO)[C@@H](O)[C@]12O)[C@H]1[C@@H](C[C@H]3C)C1(C)C", "note": "(some centres undefined)", "values": [
      {"measurement": "Potency", "setting": "[1]", "result": "0.0166 µM (active)"},
      {"measurement": "Potency", "setting": "[2]", "result": "0.0083 µM (active)"},
      {"measurement": "activity (max response)", "setting": "[3]", "result": "-8.96% (inactive)"},
      {"measurement": "Potency", "setting": "[4]", "result": "inactive"}
    ]},
    {"smiles": "COc1ccc(S(=O)(=O)N(CCO)c2ccccc2CN(C)C/C=C/c2ccc(Cl)cc2)cc1", "values": [
      {"measurement": "Potency", "setting": "[1]", "result": "4.68 µM (active)"},
      {"measurement": "Potency", "setting": "[2]", "result": "4.68 µM (active)"},
      {"measurement": "Potency", "setting": "[3]", "result": "10 µM (active)"},
      {"measurement": "Potency", "setting": "[4]", "result": "12.6 µM (active)"}
    ]},
    {"smiles": "CN(C)C/C=C/C(=O)Nc1cc2c(Nc3ccc(F)c(Cl)c3)ncnc2cc1O[C@H]1CCOC1", "values": [
      {"measurement": "Potency", "setting": "[1]", "result": "1.48 µM (active)"},
      {"measurement": "Potency", "setting": "[2]", "result": "1.86 µM (active)"},
      {"measurement": "Potency", "setting": "[3]", "result": "0.891 µM (active)"},
      {"measurement": "Potency", "setting": "[4]", "result": "7.08 µM (active)"}
    ]},
    {"smiles": "CC(C)(O)CS(=O)(=O)Nc1ccc2c(c1)CCN(C(=O)COc1cccnc1)C2", "values": [
      {"measurement": "Potency", "setting": "[1]", "result": "0.0209 µM (active)"},
      {"measurement": "Potency", "setting": "[2]", "result": "0.0295 µM (active)"},
      {"measurement": "Potency", "setting": "[3]", "result": "0.282 µM (active)"},
      {"measurement": "Potency", "setting": "[4]", "result": "0.112 µM (active)"}
    ]},
    {"smiles": "Cc1c(O)cccc1C(=O)NC(CSc1ccccc1)C(O)CN1CC2CCCCC2CC1C(=O)NC(C)(C)C", "note": "(centres undefined)", "values": [
      {"measurement": "Potency", "setting": "[1]", "result": "16.6 µM (active)"},
      {"measurement": "Potency", "setting": "[2]", "result": "11.8 µM (active)"},
      {"measurement": "Potency", "setting": "[3]", "result": "28.2 µM (active)"},
      {"measurement": "Potency", "setting": "[4]", "result": "17.8 µM (active)"}
    ]},
    {"smiles": "C[C@H]1[C@H](C)CC[C@]2(C(=O)O)CC[C@]3(C)C(=CC[C@@H]4[C@@]5(C)CC[C@H](O)C(C)(C)[C@@H]5CC[C@]43C)[C@H]12", "values": [
      {"measurement": "Potency", "setting": "[1]", "result": "23.5 µM (active)"},
      {"measurement": "Potency", "setting": "[2]", "result": "20.9 µM (active)"},
      {"measurement": "activity (max response)", "setting": "[3]", "result": "-4.55% (inactive)"},
      {"measurement": "Potency", "setting": "[4]", "result": "inactive"}
    ]}
  ]
}
